Consider 61 compounds from PubChem BioAssay AID1850 (Southern Research Specialized Biocontainment Screening …, 2009).

Molecules are shown by their SMILES. Values joined by “and” are separate entries in the source; they are usually repeats but may differ in a detail not shown here. Equal entries are not always repeated. The whole screen tested about 310,000 compounds, of which about 1,000 (0.32%) were called active. No rule for the calls is given here. A selection follows. Measured potencies and affinities stand elsewhere.

A short description of the assay: Inhibition of PhoP regulon, Salmonella typhi GFP reporter cells, confirmation, 4 h (AID 1850).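 Also: 0% = induced wells with vehicle and 100% = uninduced wells.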 The conditions noted are these: Salmonella Typhi PhoP-promoter GFP reporter, fluorescence, at 50 µM, stronger effect = higher value.
Consider `Cc1onc(-c2ccccc2)c1C(=O)N1CCC(CO)(Cc2ccccc2)CC1`, for which the inhibition was -9.9% (inactive).
Take `CCC(=O)Nc1ccc2c(c1)nc(CCN1CCCCC1)n2C`: the inhibition is 0.58% (inactive).
As for `Nc1ccn([C@@H]2O[C@H](CO)[C@@H](O)C2O)c(=O)n1` (stereo partly specified), the inhibition is 6.26% (inactive).
The same measure for `Nc1cnn(C2OC(CO)C(O)C2O)c(=O)n1` (stereo unspecified): 2.98% (inactive); for `Nc1nc(F)nc2c1ncn2[C@@H]1O[C@H](CO)[C@@H](O)[C@@H]1O`: -2.76% (inactive); for `Nc1nc(Cl)nc2c1ncn2[C@@H]1O[C@H](CO)[C@@H](O)[C@H]1O`: 19.8% (inactive) and 8.46% (inactive).
Take `NC(=O)c1ncn([C@@H]2O[C@H](CO)[C@@H](O)[C@H]2O)c1O`: the inhibition is 4.75% (inactive).
The figure for `Nc1ccn([C@@H]2O[C@H](CO)[C@@H](O)[C@@H]2O)c(=O)n1` is 1.39% (inactive) and -1.71% (inactive); for `Cc1ccc(Cn2nnnc2CN2CCC(n3nnc4cc(C)ccc43)CC2)cc1` it is -8.85% (inactive).
The figure for `CCOC(=O)c1ccc(CNC(=O)c2n[nH]c(=O)c3ccccc23)o1` is -3.19% (inactive); for `O=C(Nc1cccc(-c2nc3ccccc3s2)c1)c1ccc2c(c1)OCO2` it is -3.82% (inactive); for `COc1ccc(N=C2SCC(c3ccc([N+](=O)[O-])cc3)=NN2CCO)cc1` it is 7.19% (inactive).
The same measure for `O=C(CN1CCN(S(=O)(=O)c2ccc(Br)cc2)CC1)N/N=C/c1ccco1`: -9.02% (inactive).
For the compound `O=C(O)COCC(=O)N1CCN(c2cc(C(F)(F)F)nc3ccccc23)CC1`, the inhibition was 1.72% (inactive).
Turning to `CC(=O)NCCC(=O)Nc1nc2c(ccc3ccccc32)s1`, the inhibition is 9.9% (inactive).
The figure for `O=C(N/C(=C/c1ccco1)C(=O)N1CCCCCC1)c1ccccc1` is 2.51% (inactive); for `O=C1c2ccccc2C(=O)N1CCCc1c[nH]c2ccccc12` it is -2.4% (inactive); for `O=C(NCc1cccc(C(F)(F)F)c1)C1CCCN(c2cnccn2)C1` (stereo unspecified) it is 3.94% (inactive).
Take `Cc1ccc2[nH]c3c(N4CCN(Cc5ccccc5)CC4)ncnc3c2c1`: the inhibition is 11.1% (inactive).
The same measure for `Cc1ccc2c(c1)[nH]c1c(N3CCN(Cc4ccccc4)CC3)ncnc12`: 6.98% (inactive); for `Cc1ccc(NC(=O)c2ccc3snnc3c2)cc1`: -2.31% (inactive); for `COc1ccccc1N1CCN(C(=O)CN2C(=O)c3ccccc3S2(=O)=O)CC1`: -8.97% (inactive).
Take `Cc1cccc(Nc2nc3ccccc3s2)c1C`: the inhibition was -1.36% (inactive).
Regarding `Cc1cc(Nc2ccccc2O)c2ccccc2n1`, the inhibition is 6.66% (inactive).
The same measure for `Cc1cccc(NC(=S)N(C)C)c1C`: 17.9% (inactive); for `Cc1cc(Nc2ccccc2)nc2cc(O)ccc12`: 11.4% (inactive); for `O=C(CSC1=NNC(c2ccccn2)S1)Nc1ccc(C(F)(F)F)cc1` (stereo unspecified): 3.27% (inactive).
The same measure for `Cc1cc(C)c2cc(C(=O)N3CCC(C(=O)c4ccc(F)cc4)CC3)[nH]c2c1`: 2.06% (inactive); for `O=C1c2ccccc2NC(c2ccccc2O)N1O` (stereo unspecified): -4.51% (inactive); for `O=C(N/N=C\c1ccc(F)cc1)c1ccc(F)cc1`: 23.4% (inactive).
The same measure for `N/C(=N\N=C/c1ccc(Br)cc1)N/N=C\c1ccc(Br)cc1`: -6.33% (inactive); for `CC(=O)Nc1ccc2c(c1)nc1n2CCSC1`: 11.9% (inactive).
In the case of `Cc1cc(/C=C2\C(=O)NC(=O)N(c3ccc(Cl)cc3)C2=O)c(C)n1-c1cccc(C(=O)O)c1`, the inhibition is -15.1% (inactive).
The figure for `Cc1ccc(/C=N/NC(=O)c2nnn(-c3nonc3N)c2CN(C)c2ccccc2)s1` is 0.97% (inactive); for `Oc1ccccc1N=N/C(=N/Nc1ccccc1O)c1ccccc1` it is -5.08% (inactive); for `C/C(N=Nc1nc2ccccc2s1)=N\Nc1ccccc1O` it is 16.1% (inactive).
The figure for `O=C(Cn1nc(C(F)F)cc1C(F)F)NNC(=S)Nc1ccc(Cl)cc1` is 8.04% (inactive); for `O=C(Cn1nc(C(F)F)cc1C(F)F)NNC(=S)Nc1ccc(F)cc1` it is -9.87% (inactive); for `COC1(OC)N=C(N)C2(C#N)C(c3ccccc3)NC(C)=CC12C#N` (stereo unspecified) it is 22.3% (inactive).
Regarding `CC(Oc1ccc(Br)cc1)C(=O)N(C)CC(=O)Nc1ccc(N2CCOCC2)cc1` (stereo unspecified), the inhibition is -2.3% (inactive).
The figure for `Cc1cc(N2CCN(c3ccccc3)CC2)nc(NCc2ccccc2)n1` is -4.52% (inactive).
The figure for `Cc1cc(N2CCCCC2)nc(NCc2ccccc2)n1` is 5.84% (inactive).
With `Cc1cc(N/N=C/c2ccccc2)nc(NCc2ccccc2)n1`, the inhibition is -6.44% (inactive).
`Cc1ccc(/C=N/Nc2cc(C)nc(NCc3ccccc3)n2)cc1`: the inhibition is 8.63% (inactive).
For `Cc1cc(Nc2cccc(F)c2)nc(NCc2ccccc2)n1`, the inhibition is -0.63% (inactive).
The same measure for `CCCCNc1cc(C)nc(NCc2ccccc2)n1`: 15.8% (inactive).
Take `Cc1cc(Nc2ccccc2)nc(NCc2ccccc2)n1`: the inhibition is -0.96% (inactive).
The same measure for `Cc1cc(OC2CCCCC2)nc(NCc2ccccc2)n1`: -3.41% (inactive); for `CCOc1ccc(S(=O)(=O)Nc2ccccc2C(=O)NCc2ccco2)cc1`: -4.17% (inactive).
The figure for `CCOCCCNC(=O)c1ccc(N(C)S(=O)(=O)c2ccc(OC)cc2)cc1` is -7.69% (inactive); for `CCCCCC(O)CCC(=O)NNC1=CC(=O)CC(C)(C)C1` (stereo unspecified) it is 5.33% (inactive); for `CC(=O)NCCCC(=O)NN1C(=S)N(Cc2ccccc2)C(=O)C1CC(=O)Nc1cccc(C)c1` (stereo unspecified) it is -3.38% (inactive).
The same measure for `COc1ccc(CCNC(=O)c2ccc(OCC(=O)N3CCOCC3)c(OC)c2)cc1OC`: 2.3% (inactive).
Take `O=C(NC(=S)Nc1ccc(S(=O)(=O)Nc2nccs2)cc1)c1cccc(F)c1`: the inhibition is 9.55% (inactive).
With `O=C(Nc1cccc(N=Cc2cc(Br)cc(Br)c2O)c1)c1ccco1`, the inhibition was 18.1% (inactive).
The figure for `O=C(Nc1cc(Br)c(O)c(Br)c1)c1cccc(NC(=O)c2ccco2)c1` is -5.68% (inactive).
The same measure for `O=C(Nc1cccnc1)c1ccc(Br)c(S(=O)(=O)N2CCCC2)c1`: 1.47% (inactive); for `O=C(Nc1nnc(-c2ccccn2)o1)c1ccc(Br)cc1`: -1.87% (inactive).
The figure for `Cc1cccc(C(=O)Nc2nnc(-c3ccco3)o2)c1` is -1.28% (inactive); for `O=C(Nc1nnc(-c2ccccn2)o1)c1cccc(Br)c1` it is 3.24% (inactive); for `O=C(Nc1nnc(-c2ccco2)o1)c1ccc(Cl)cc1` it is 0.38% (inactive).

As a reminder, the inhibition is the change of the read-out against control, counted positive when it falls.
